# Test results from the supplement of paper PMC6089552.
# Hit rate of the full screen: of about 3,200 compounds, about 300 (9.4%) showed activity. Many of the other results were omitted from the sample, so actives are more common in it than they were. Values without a mark were called inactive.
# Tested on: A673/TR/shEF
# Experiment: cell viability (LOESS-normalised, relative to median of negative controls) (log2 ratio); higher = more viable cells (less compound effect), active = hit call of the paper (over 3 MAD below the median)
# Conditions: treatment time: 72 h
# In short: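 Doxycycline, present or absent from 24 h before compounds, was used to induce EWS-FLI1 shRNA knockdown in A673/TR/shEF Ewing sarcoma cells at 1,500 per well in 384-well plates. Cells then received library compounds at two or more concentrations, or DMSO controls, for three days. Viability was measured by CellTiter-Glo luminescence on an Envision reader, and per-plate LOESS correction, division by the negative-control median and log2 transformation followed.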
# [1] = 0.25 µM, library screen: screen1, EWS-FLI1 expression: high (no doxycycline)
# [2] = 0.25 µM, library screen: screen1, EWS-FLI1 expression: low (doxycycline-induced shRNA knockdown)
# [3] = 2.5 µM, library screen: screen1, EWS-FLI1 expression: high (no doxycycline)
# [4] = 2.5 µM, library screen: screen1, EWS-FLI1 expression: low (doxycycline-induced shRNA knockdown)
# [5] = 0.25 µM, library screen: screen2, EWS-FLI1 expression: high (no doxycycline)
# [6] = 0.25 µM, library screen: screen2, EWS-FLI1 expression: low (doxycycline-induced shRNA knockdown)
# [7] = 2.5 µM, library screen: screen2, EWS-FLI1 expression: high (no doxycycline)
# [8] = 2.5 µM, library screen: screen2, EWS-FLI1 expression: low (doxycycline-induced shRNA knockdown)
compound,measurement,setting,value
CCCCOC(=O)c1ccccc1C(=O)OCCCC,cell viability (log2),[1],0.118
same,cell viability (log2),[2],0.0394
same,cell viability (log2),[3],0.0831
same,cell viability (log2),[4],-0.283
CC(=O)C1=C(O)[C@@H]2[C@H]3c4c[nH]c5cccc(c45)C[C@H]3C(C)(C)N2C1=O,cell viability (log2),[1],0.0498
same,cell viability (log2),[2],0.042
same,cell viability (log2),[3],0.0855
same,cell viability (log2),[4],0.00492
COc1cc2c(c(OC)c1OC)-c1ccc(OC)c(=O)cc1[C@@H](NC(C)=O)CC2,cell viability (log2),"0.025 µM, library screen: screen2, EWS-FLI1 expression: high (no doxycycline)",0.127
same,cell viability (log2),"0.025 µM, library screen: screen2, EWS-FLI1 expression: low (doxycycline-induced shRNA knockdown)",0.0363
same,cell viability (log2),[1],-4.23 (active)
same,cell viability (log2),[2],-0.935 (active)
same,cell viability (log2),[5],-3.33 (active)
same,cell viability (log2),[6],-0.503 (active)
same,cell viability (log2),[3],-4.18 (active)
same,cell viability (log2),[4],-0.869 (active)
same,cell viability (log2),[7],-3.21 (active)
same,cell viability (log2),[8],-0.472 (active)
same,cell viability (log2),"25 µM, library screen: screen2, EWS-FLI1 expression: high (no doxycycline)",-3.45 (active)
same,cell viability (log2),"25 µM, library screen: screen2, EWS-FLI1 expression: low (doxycycline-induced shRNA knockdown)",-0.515 (active)
COc1cc2c(c(OC)c1OC)-c1ccc(O)c(=O)cc1C(NC(C)=O)CC2 (configuration not stated),cell viability (log2),[1],0.0964
same,cell viability (log2),[2],0.0193
same,cell viability (log2),[3],-1.1 (active)
same,cell viability (log2),[4],-0.493 (active)
COc1ccc2c(c1O)-c1c(OC)c(OC)cc3c1[C@H](C2)N(C)CC3,cell viability (log2),[1],-0.01
same,cell viability (log2),[2],-0.0109
same,cell viability (log2),[3],0.111
same,cell viability (log2),[4],0.131
COc1cc2c(cc1OC)C(=O)c1ccc(OC)c(OC)c1OCC(=O)C2,cell viability (log2),[1],0.0297
same,cell viability (log2),[2],0.0329
same,cell viability (log2),[3],0.104
same,cell viability (log2),[4],0.0978
C=C(C)c1cc2cc(C(C)=O)c(O)cc2o1,cell viability (log2),[1],0.113
same,cell viability (log2),[2],0.098
same,cell viability (log2),[3],0.0228
same,cell viability (log2),[4],0.00912
OCC(O)Cc1ccc2c(c1)OCO2 (configuration not stated),cell viability (log2),[1],0.0615
same,cell viability (log2),[2],0.039
same,cell viability (log2),[3],0.0501
same,cell viability (log2),[4],0.111
CC1(C)C(=O)[C@@H]2O[C@@H]2[C@@]2(C)C1C[C@@H](O)[C@]1(C)C2CC[C@@]2(C)[C@H](c3ccoc3)OC(=O)C3OC321 (some centres not stated),cell viability (log2),[1],0.0599
same,cell viability (log2),[2],0.093
same,cell viability (log2),[3],0.0793
same,cell viability (log2),[4],0.18
CC1(C)C(=O)C=C[C@]2(C)[C@H]3CC[C@@]4(C)[C@H](c5ccoc5)OC(=O)[C@H]5O[C@]54[C@]3(C)[C@H](O)C[C@@H]12,cell viability (log2),[1],-0.0265
same,cell viability (log2),[2],0.039
same,cell viability (log2),[3],0.0641
same,cell viability (log2),[4],0.0262
Cc1ccccc1CN1CCN(Cc2ccc(F)cc2)CC1,cell viability (log2),[1],0.0915
same,cell viability (log2),[2],0.13
same,cell viability (log2),[3],0.113
same,cell viability (log2),[4],0.0962
C[C@H]1CC[C@]2(NC1)O[C@H]1C[C@H]3[C@@H]4CC[C@H]5C[C@@H](O[C@@H]6O[C@H](CO)[C@H](O[C@@H]7O[C@H](CO)[C@@H](O)[C@H](O[C@@H]8OC[C@@H](O)[C@H](O)[C@H]8O)[C@H]7O[C@@H]7O[C@H](CO)[C@@H](O)[C@H](O)[C@H]7O)[C@H](O)[C@H]6O)CC[C@]5(C)[C@H]4CC[C@]3(C)[C@H]1[C@@H]2C,cell viability (log2),[1],0.0131
same,cell viability (log2),[2],-0.12
same,cell viability (log2),[3],-1.17 (active)
same,cell viability (log2),[4],-1.98 (active)
C[C@H]1CC[C@]2(NC1)O[C@H]1C[C@H]3[C@@H]4CC[C@H]5C[C@@H](O)CC[C@]5(C)[C@H]4CC[C@]3(C)[C@H]1[C@@H]2C,cell viability (log2),[1],0.0391
same,cell viability (log2),[2],1.7e-05
same,cell viability (log2),[3],0.161
same,cell viability (log2),[4],0.0669
C[C@@H]1CC[C@@]2(OC1)O[C@H]1[C@@H](O)[C@H]3[C@@H]4CC[C@H]5C[C@@H](O[C@@H]6O[C@H](CO)[C@H](O[C@@H]7O[C@H](CO)C(O)[C@H](O[C@@H]8OC[C@@H](O)[C@H](O)[C@H]8O)[C@H]7O[C@@H]7O[C@H](CO)[C@H](O)[C@H](O[C@@H]8O[C@H](CO)[C@@H](O)[C@H](O)[C@H]8O)[C@H]7O)[C@H](O)[C@H]6O)[C@H](O)C[C@]5(C)[C@H]4CC[C@]3(C)[C@H]1[C@@H]2C (some centres not stated),cell viability (log2),[1],0.0473
same,cell viability (log2),[2],0.00355
same,cell viability (log2),[3],0.099
same,cell viability (log2),[4],0.184
CCNc1nc(Cl)nc(NC(C)C)n1,cell viability (log2),[1],0.143
same,cell viability (log2),[2],0.0518
same,cell viability (log2),[3],0.132
same,cell viability (log2),[4],0.0856
CCC1(C2=NCCN2)Cc2ccccc2O1 (configuration not stated),cell viability (log2),[5],0.203
same,cell viability (log2),[6],0.0265
same,cell viability (log2),[7],0.184
same,cell viability (log2),[8],0.0979
CC[C@@]1([C@H]2O[C@H]([C@H]3O[C@@](O)(CO)[C@H](C)C[C@@H]3C)C[C@H]2C)CC[C@H]([C@@]2(C)CC[C@]3(C[C@H](O)[C@@H](C)[C@@H]([C@H](C)[C@H](OC)[C@@H](C)C(=O)O)O3)O2)O1,cell viability (log2),[1],-0.0386
same,cell viability (log2),[2],0.12
same,cell viability (log2),[3],-0.325 (active)
same,cell viability (log2),[4],0.0352
CO[C@@H]1C[C@@H](C[C@H]2CC[C@H](C)[C@H]([C@@H](C)C(=O)O)O2)O[C@]2(O[C@](C)([C@H]3CC[C@@](C)([C@@H]4O[C@@H]([C@H]5O[C@@](O)(CO)[C@H](C)C[C@@H]5C)C[C@@H]4C)O3)C[C@H]2C)[C@@H]1C,cell viability (log2),[1],0.0701
same,cell viability (log2),[2],0.147
same,cell viability (log2),[3],-0.685 (active)
same,cell viability (log2),[4],-0.0408
CN1CCc2cc(O)cc3c2C1Cc1ccc(O)c(O)c1-3 (configuration not stated),cell viability (log2),[5],0.248
same,cell viability (log2),[6],0.14
same,cell viability (log2),[7],0.197
same,cell viability (log2),[8],0.135
Nc1ccc2c(n1)[nH]c1ccccc12,cell viability (log2),[5],0.156
same,cell viability (log2),[6],0.0674
same,cell viability (log2),[7],0.0702
same,cell viability (log2),[8],0.0934
Nc1ccc(CCN2CCN(c3cccc(C(F)(F)F)c3)CC2)cc1,cell viability (log2),[5],0.0196
same,cell viability (log2),[6],0.0537
same,cell viability (log2),[7],0.131
same,cell viability (log2),[8],0.044
